In the library only some 18% were active in any assay of this set; here they are far more common.
TDP1 inh: blocks human tyrosyl-DNA phosphodiesterase 1; recombinant TDP1, AlphaScreen DNA substrate cleavage; 0.28% of 350,000 active; Potency, µM (titrated, usually from 130 µM), inactives show at the highest dose activity change, negative = inhibition, actives largely listed as inhibitors; Q9NUW8; note: nearly all actives have a fitted effect of over 40% in size
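Recombinant human Tdp1 (E. coli-expressed, 1 nM final) preincubated with compounds 15 min at room temperature, then 5'-biotin/3'-phosphotyrosine-FITC DNA substrate (15 nM final) added for 5 min. AlphaScreen beads (10 ug/ml final) added 10 min; cleavage lowers signal.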
PLK1 PBD inh: PLK1 (human) polo-box domain binding inhibition | P53350 | Plk1 PBD binding of FITC phosphopeptide, fluorescence polarization | Potency, µM, inactives show max response, negative = inhibition, usual class: inhibitors | 2.8% of 360,000 active | AID 720504; note: series mostly up to about 57 µM; nearly all actives have a fitted effect of over 65% in size
TDP1 cell CPT: DT40-hTDP1 cell growth loss with CPT; Potency, µM (doses to about 46.2 µM), without a hit: top-dose activity change, negative = growth inhibition, actives largely listed as inhibitors; chicken DT40 Tdp1-/-;hTDP1 cells + 20 nM CPT, ATP luminescence, 48 h; 12% of 420,000 active; note: nearly all actives have a fitted effect of over 55% in size
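Chicken DT40 Tdp1-/- cells complemented with human TDP1, 400 cells/well, exposed to compounds plus 20 nM camptothecin for at least 48 h at 37 C; viability read as ATP content by CellTiter-Glo luminescence.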
VDR inh: vitamin D3 receptor (human) inhibition; P11473; VDR-SRC2-3 peptide fluorescence polarization, 2 h; Potency, µM, for inactives: max response, negative = inhibition, hits mostly inhibitors; 0.93% of 400,000 active; AID 504847
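VDR–SRC2-3 interaction, FP format. Cmpds 23 nl via pintool, brief spin, 2 h ambient incubation.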
KAT2A inh: blocks human GCN5L2 histone acetyltransferase | Q92830 | GCN5L2 HAT assay, ThioGlo1 CoA-SH fluorescence | Potency, µM (series often up to 58.9 µM), for the others: at the highest dose activity change, negative = inhibition, most hits filed as inhibitors | 0.21% of 390,000 active | AID 504327
Target sequence (Q92830 whole entry, looked up): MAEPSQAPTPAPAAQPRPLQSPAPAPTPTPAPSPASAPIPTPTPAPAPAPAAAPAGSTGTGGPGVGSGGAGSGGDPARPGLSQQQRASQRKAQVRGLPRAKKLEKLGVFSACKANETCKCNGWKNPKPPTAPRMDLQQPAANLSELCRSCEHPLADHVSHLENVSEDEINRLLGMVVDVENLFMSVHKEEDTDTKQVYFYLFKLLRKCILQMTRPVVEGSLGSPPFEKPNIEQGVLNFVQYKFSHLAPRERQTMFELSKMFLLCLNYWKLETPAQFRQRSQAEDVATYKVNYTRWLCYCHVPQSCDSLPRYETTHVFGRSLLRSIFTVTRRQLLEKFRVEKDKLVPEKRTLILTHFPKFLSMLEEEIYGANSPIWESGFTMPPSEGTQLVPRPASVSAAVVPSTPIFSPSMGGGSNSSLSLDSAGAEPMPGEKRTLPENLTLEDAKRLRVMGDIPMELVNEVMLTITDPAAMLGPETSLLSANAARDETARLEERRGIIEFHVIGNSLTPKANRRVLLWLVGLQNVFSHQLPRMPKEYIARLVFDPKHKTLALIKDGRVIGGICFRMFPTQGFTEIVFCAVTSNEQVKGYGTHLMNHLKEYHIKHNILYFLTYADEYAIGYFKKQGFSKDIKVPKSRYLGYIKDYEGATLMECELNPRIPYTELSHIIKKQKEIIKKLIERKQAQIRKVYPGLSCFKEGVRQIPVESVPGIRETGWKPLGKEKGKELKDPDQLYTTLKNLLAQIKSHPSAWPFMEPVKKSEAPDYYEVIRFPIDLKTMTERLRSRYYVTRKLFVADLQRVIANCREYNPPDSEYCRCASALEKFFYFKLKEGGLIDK
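qHTS, 1536-well. 20nM enzyme, pH 7.5 HEPES/EDTA/Tween-20 buffer; 15 min compound preinc., RT. Start: 75uM H3(1-25), 70uM AcCoA, 50uM ThioGlo1. Read Ex340/Em540 at t=0 (autofluorescence flag) and t=20 min.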
DT40 TDP1 no CPT: qHTS for Inhibitors of human tyrosyl-DNA phosphodiesterase 1 (TDP1): qHTS in cells in absence of CPT; DT40 Tdp1-/- hTDP1 cells, no CPT, ATP luminescence, 48 h; Potency, µM (top dose mostly 46.2 µM), for inactives: top-dose activity change, negative = growth inhibition, most hits filed as inhibitors; 15% of 420,000 active; AID 686978, 2013; note: nearly all actives have a fitted effect of over 55% in size
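Chicken DT40 Tdp1-/- cells complemented with human TDP1, screened without camptothecin (DMSO vehicle only), 400 cells/well. Compounds pin-transferred, cells incubated at 37 °C for at least 48 hr. Growth read as ATP-dependent luminescence (CellTiter-Glo, 30 min at RT).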
* = called active by the depositor; ? = inconclusive; nt = not tested or not shown; [ ] = remark or other dose. Calls come from the whole dose curve; as a rule, active = well fitted curve in the direction sought with a large enough effect; inconclusive = small, poorly fitted or top-dose-only effect, or another doubt; inactive = no such curve, though single readings can be large; an effect the other way counts as inactive or inconclusive. % is set by controls: 0 for no effect and ±100 for the full control effect; potency is the fitted concentration of half-maximal effect.

SMILES	TDP1 inh	PLK1 PBD inh	TDP1 cell CPT	VDR inh	KAT2A inh	DT40 TDP1 no CPT
O=c1[nH]cc(S(=O)(=O)c2ccccc2)[nH]1	3.5%	29.9µM*	?	-29.8%	-8.3%	?
CCOc1ccc(-c2cc(NC(=O)c3c(F)cccc3F)c(C(=O)O)s2)cc1	nt	33.6µM*	-24.6%	?	-15.3%	20.6µM*
Oc1ccc(Cl)cc1-c1cc(-c2cccc(Br)c2)n[nH]1	-6.1%	0.0%	16.4µM*	7.6%	-7.0%	18.4µM*
CC(C)(S)C(=O)N[C@@H](CS)C(=O)O	nt	nt	-4.8%	nt	nt	2.7%
COC(=O)NC1CCC(NC(=O)OC)CC1 (configuration not stated)	4.3%	26.7µM*	-29.5%	-11.8%	0.0%	6.5%
CCC(C)NC(=O)c1cn(CC)c2ccc(S(=O)(=O)N3CCc4ccccc4C3)cc2c1=O (configuration not stated)	2.3%	nt	20.6µM*	-8.9%	-10.1%	?
O=[N+]([O-])c1ccc2c(c1)C(N1CCN(CCO)CC1)Cc1ccc(F)cc1S2 (configuration not stated)	nt	-8.8%	?	nt	nt	?
O=C1CCN(CCc2ccccc2)CCN1[C@H](CSc1ccccc1)c1ccccc1	nt	-5.6%	11.2µM*	-1.8%	-3.0%	11.2µM*
CC(=O)Nc1ccc(S(=O)(=O)NCC(=O)N2CCN(S(=O)(=O)c3cccs3)CC2)cc1	1.3%	15µM*	3.6%	-7.8%	-2.9%	1.2%
CC(Oc1ccc(F)cc1)C(=O)Nc1cc(S(=O)(=O)N2CCCCC2)ccc1N1CCN(C)CC1 (configuration not stated)	nt	3.6%	23.1µM*	-0.6%	nt	?
CCNC(=O)C1CCCN(C(=O)c2cccs2)CC1 (configuration not stated)	nt	-6.4%	3.5%	nt	nt	11.7%
Cc1ccccc1N=C1NC(=O)/C(=C/c2cccn2-c2cccc(C(=O)O)c2)S1	?	16.8µM*	8.2%	-12.3%	-1.6%	2.9%
c1coc(-c2nn3c(Cn4nnc5ccccc54)nnc3s2)c1	0.0%	26.7µM*	-29.1%	?	-9.9%	-27.4%
COc1ccc(C2c3c(n(C)c4ccccc34)C(=O)N2CC(=O)Nc2ccc(Cl)cc2)cc1 (configuration not stated)	14.1%	nt	18.4µM*	-1.5%	-10.3%	?
COc1cccc(CN(C)Cc2cc(=O)oc3c(C)c(C)ccc23)c1	nt	-3.4%	13µM*	-5.7%	-0.6%	?
N#CC1(O)CCCCC1	8.2%	nt	nt	nt	nt	nt
COc1ccc(C(=O)N[C@H](C(=O)NC2CCCCC2)C(C)C)cc1	0.2%	-2.1%	-14.1%	-0.7%	0.1%	2.3%
COc1ccc(OC)c(NC(=O)c2nnn(CC(=O)Nc3ccc(C(C)C)cc3)c2N)c1	-4.2%	nt	-101.3%	-1.1%	-5.1%	?
Cc1cc2nc(-c3ccc(F)cc3)c(Cc3ccccc3)n2c(C)c1Br	nt	1.5%	20.6µM*	nt	nt	20.6µM*
O=C(Nc1ccc(C(=O)Nc2ccccc2Cl)cc1)c1cccnc1	3.4%	2.0%	-21.8%	-9.1%	-4.1%	-27.8%
O=C(CSc1nc(-c2ccco2)cc(C(F)(F)F)n1)N1CCN(Cc2ccccc2)CC1	2.5%	-11.0%	?	0.3%	-6.2%	?
C=N[C@@H](C(=O)N[C@@H]1C(=O)N2[C@@H]1SC(C)(C)[C@@H]2C(=O)O)c1ccccc1	nt	nt	-20.8%	nt	nt	-11.4%
CCN(CC)c1ccc(/C=N/Nc2nc3ccccc3[nH]2)cc1	12.2%	-5.6%	3.26µM*	6.7%	-10.9%	4.61µM*
O=C(c1ccco1)N(CCCN1CCOCC1)c1nc(-c2ccc(F)cc2)cs1	9.8%	-2.9%	23.1µM*	-1.9%	-5.5%	15.8µM*
O=C1CCCC2=C1C1O[C@](CCCCN3C(=O)c4ccccc4C3=O)(Cc3ccccc31)O2	nt	nt	nt	nt	0.7%[12.7 µM]	nt
